Sampled rows, rich in hits. Any-hit rate of the full collection: about 0.92%.
CIT2 TOR yeast = alters CIT2-GFP fluorescence in TOR pathway yeast screen | GFP response vs DMSO, % at 10 µM | 0.065% of 320,000 active | S. cerevisiae CIT2-GFP strain, flow cytometry, 3 h; 100 means same as DMSO wells;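 active = GFP response relative to DMSO above a set limit, near the screen mean plus 3 SD, cut at about 150% in these data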;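 also: ratio of well median GFP fluorescence to mean of DMSO wells on the plate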
AGP1-GFP MLPCN = alters AGP1-GFP fluorescence in TOR pathway yeast screen | S. cerevisiae AGP1-GFP multiplex flow cytometry, 3 h; GFP as percent of DMSO wells | GFP response vs DMSO, % at 10 µM | 0.02% of 320,000 active | AID 2066;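 active = GFP response relative to DMSO above a set limit, near screen average plus 3 SD, cut at about 150% in these data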;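 also: median GFP channel fluorescence of the gated AGP1 strain per well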
RPL19A-GFP yeast = modulators of TOR pathway RPL19A-GFP in S. cerevisiae; S. cerevisiae RPL19A-GFP strain, flow cytometry, 3 h; hits give low values; percent response vs DMSO, % at 10 µM; 0.3% of 330,000 active; AID 2025;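 active = percent response vs DMSO below 50%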;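 also: median channel GFP fluorescence of the barcoded RPL19A-GFP strain; ratio of sample median GFP to plate DMSO average so 100% = DMSO; lower means less RPL19A-GFP as with rapamycin TOR inhibition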
MEP2-GFP yeast = modulators of TOR pathway MEP2-GFP in S. cerevisiae; S. cerevisiae MEP2-GFP strain, flow cytometry GFP, 3 h; 100% = DMSO control level; GFP response vs DMSO, % at 10 µM; 0.51% of 330,000 active;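 active = GFP response versus DMSO above a set limit, roughly screen mean plus 3 SD, cut at about 180% in these data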;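 also: median GFP fluorescence of the barcode-gated MEP2-GFP cells per well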
LAP4-GFP MLPCN = modulators of TOR pathway LAP4-GFP in S. cerevisiae. AID 2023. 0.34% of 320,000 active. S. cerevisiae LAP4-GFP multiplex, flow cytometry GFP, 3 h; median GFP as percent of DMSO wells. GFP response vs DMSO, % at 10 µM;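 active = GFP response vs DMSO above a set limit, about the screen mean plus 3 SD, cut at about 150% in these data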
LAP4 cherry2 = reconfirmed LAP4-GFP TOR pathway modulator in yeast. shares compounds with LAP4-GFP MLPCN. S. cerevisiae LAP4-GFP strain, flow cytometry GFP, 3 h. GFP response vs DMSO, % at 10 µM. 20% of 590 active. AID 2621;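 active = GFP signal as percent of the solvent control above about 150%, meaning raised reporter expression, limit read from the data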;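 also: ratio of well median GFP fluorescence to plate DMSO mean so 100% = DMSO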
MEP2 cherry2 = reconfirmed MEP2-GFP TOR pathway modulator in yeast; shares compounds with LAP4-GFP MLPCN; S. cerevisiae MEP2-GFP strain, flow cytometry GFP, 3 h; GFP response vs DMSO, % at 10 µM; 10% of 590 active; AID 2622;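 active = GFP signal above 150% of the solvent control wells, that is a rise of more than half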;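 also: median channel GFP fluorescence of all gated yeast cells per well; ratio of median GFP to plate DMSO average so 100% = DMSO level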
RPL19A GFP CP2 = second confirmation of modulators of TOR reporter RPL19A-GFP in yeast. shares compounds with LAP4-GFP MLPCN. GFP response vs DMSO, % at 10 µM. 3% of 590 active. S. cerevisiae RPL19A-GFP strain, flow cytometry GFP, 3 h; hits give low values; 100% means same as DMSO wells;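 active = under 65% GFP response relative to DMSO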;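 also: median GFP channel fluorescence per well over the all cells gate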
CIT2 GFP CP2 = yeast CIT2-GFP TOR reporter modulation, second cherry pick; shares compounds with LAP4-GFP MLPCN; S. cerevisiae CIT2-GFP strain, flow cytometry GFP, 3 h; DMSO control wells read 100%; GFP response vs DMSO, % at 10 µM; 8% of 590 active;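 active = GFP response vs DMSO above about 150%, limit read from the data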;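 also: median green fluorescence per well over all gated yeast cells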
AGP1-GFP pick2 = yeast AGP1-GFP TOR reporter modulation, second cherry pick; AID 2643; shares compounds with LAP4-GFP MLPCN; 590 tested, under 10 active; S. cerevisiae AGP1-GFP strain, flow cytometry GFP, 3 h; percent response vs DMSO, % at 10 µM;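 active = over 150 percent of DMSO response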;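 also: median GFP channel fluorescence over all cells without mother daughter split; sample median GFP divided by mean DMSO control so 100% equals DMSO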
Yeast autofluor = counter-screen for compound autofluorescence in yeast s288c cells | shares compounds with LAP4-GFP MLPCN | S. cerevisiae s288c, 520 nm autofluorescence, flow cytometry, 3 h; hits give high values; zero means same as solvent-only cells | fluorescence change (kMESF span) at 33 µM | 610 tested, under 10 active;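 active = fluorescence span over the dose series, or activity score, above about 33, limit read from the data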
Yeast autofl DR = TOR screen hit shows autofluorescence in yeast s288c. shares compounds with LAP4-GFP MLPCN. S. cerevisiae s288c parental, compound autofluorescence, flow cytometry, 3 h. fluorescence change (span) at 33 µM. 110 tested, under 10 active;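 active = fluorescence change span, or the activity score built from it, above 25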
TORC1 bypass gr = stops wildtype yeast growth while TORC1 bypass cells still grow. AID 504456. 120 tested, under 10 active. shares compounds with LAP4-GFP MLPCN. S. cerevisiae BY4741 spot growth rating, 48-72 h; hits give low values. growth rating (0-3) at 30 µM;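 active = growth rating at most 1 for wild type yeast while the TORC1 bypass strain still grows fully, rated 3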
* = called active by the depositor; / = no result shown; ! = a repeat was not active; [ ] = remark or other dose.

SMILES | CIT2 TOR yeast | AGP1-GFP MLPCN | RPL19A-GFP yeast | MEP2-GFP yeast | LAP4-GFP MLPCN | LAP4 cherry2 | MEP2 cherry2 | RPL19A GFP CP2 | CIT2 GFP CP2 | AGP1-GFP pick2 | Yeast autofluor | others
C=C(CC[C@@H](O)C(C)(C)O)[C@H]1CC[C@]2(C)[C@@H]1CCC1[C@@]3(C)CCC(=O)C(C)(C)C3CC[C@]12C (stereo partly specified) | 81.7 | 111.5 | 98.6 | 88.5 | 157.8* | 105.8 | 96.5 | 95.8 | 92.7 | 100.6 | /
CC(C)N1CCc2c(sc(NC(=S)NC(=O)c3ccccc3)c2C#N)C1 | 116.8 | 100.8 | 104.3 | 121.8 | 98.7 | / | / | / | / | / | /
CCCc1c(O)nc(SCCN(CC)CC)n(C(=O)c2ccccc2)c1=O | 115.4 | 28.5 | 36.5* | 248.3* | 115.8 | 97.1 | 101.5 | 98.8 | 96.1 | 98.6 | /
C=C1CCN([C@@H](C)C(=O)OCc2cccc(C)c2)S(=O)(=O)c2ccccc21 | 124.9 | 91.5 | 98.0 | 97.9 | 153.4* | 99.0 | 98.2 | 99.6 | 98.4 | 97.4 | /
CN1C(=O)/C(=N\OC(=O)c2cccc3ccccc23)c2ccccc21 | 82.5 | 74.9 | 92.2 | 106.1 | 207.4* | / | / | / | / | / | 0.4
N/C(=N\OC(=O)c1ccc(Cl)cc1Cl)c1ccccc1 | 121.1 | 70.8 | 92.8 | 118.0 | 256.6* | / | / | / | / | / | 1.7
C#Cc1ccc([C@@H]2C=C(C(=O)N3CCOCC3)O[C@H](OCC)[C@H]2CCCO)cc1 | 79.3 | 80.7 | 95.1 | 89.3 | 113.0 | / | / | / | / | / | /
COC(=O)/C(=C/c1c[nH]c2ccccc12)[N+](=O)[O-] | 86.3 | 89.1 | 85.4 | 87.5 | 177.9* | / | / | / | / | / | 0.1
O=C(Nc1ccc(C(=O)N2CCCCC2)cc1)c1ccccc1Br | 101.8 | 102.9 | 103.4 | 217.9* | 151.8* | 105.2 | 115.3 | 101.0 | 109.9 | 97.8 | /
O=C(COc1ccc2c3c(c(=O)oc2c1)CCC3)N[C@@H](Cc1ccccc1)C(=O)O | 90.2 | 88.7 | 90.4 | 86.8 | 93.9 | / | / | / | / | / | /
N#Cc1ccc(N=c2ssnc2Cl)cc1 | 101.6 | 87.0 | 93.6 | 92.0 | 157.8*! | 125.0 | 114.8 | 96.2 | 123.3 | 96.2 | 1.41
Cc1ccc(S(=O)(=O)N(Cc2cc3ccccc3[nH]c2=O)c2cccc(C)c2)cc1 | 100.5 | 103.3 | 97.7 | 102.0 | 101.0 | / | / | / | / | / | /
O=S(=O)(/N=C(\Sc1ccccc1)c1ccccc1)c1ccc(Cl)cc1 | 85.8 | 96.1 | 96.6 | 99.8 | 111.3 | 110.2 | 104.8 | 98.0 | 98.7 | 100.3 | /
Cc1cccc(C(=O)NNC(=O)Nc2ccccc2)c1 | 103.2 | 102.6 | 104.5 | 104.0 | 96.4 | / | / | / | / | / | /
COc1ccc(N2C(=O)C(Cl)=C(Nc3c(C)n(C)n(-c4ccccc4)c3=O)C2=O)cc1 | 94.5 | 91.0 | 93.8 | 99.2 | 142.2 | / | / | / | / | / | 0.4
Oc1c(I)cc(I)c2cccnc12 | 147.6 | 96.3 | 100.1 | 110.7 | 237.8* | 167.3* | 146.7 | 82.2 | 112.6 | 94.2 | 1.21 | Yeast autofl DR=0.9;TORC1 bypass gr=3
CCCCC(CC)CN=C(N)NC(N)=NCCCCCCN=C(N)NC(N)=NCC(CC)CCCC (stereo unspecified) | 60.2 | 85.1 | 95.3 | 104.1 | 160.3* | 126.2 | 148.5 | 98.9 | 77.9 | 106.0 | /
N/C(Cc1ccc(Cl)cc1)=N\OC(=O)c1cccc2ccccc12 | 124.7 | 74.3 | 90.9 | 118.1 | 195.7* | / | / | / | / | / | 1.71 | Yeast autofl DR=0.89;TORC1 bypass gr=3
